Data on 38 molecules can be found in PubChem BioAssay (NCATS).

The target in experiment [1] is Aldehyde dehydrogenase, mitochondrial (Homo sapiens) (UniProt P05091). In words: qHTS for Inhibitors of the Aldehyde Dehydrogenase Family (ALDH2) Primary screen (AID 2061308). Further: nearly all actives have a fitted effect of over 55% in size. In general terms: Quantitative high-throughput screening tests each substance at several concentrations.
The target of experiment [2] is Retinaldehyde dehydrogenase 3 (Homo sapiens) (UniProt P47895). In words: qHTS for Inhibitors of the Aldehyde Dehydrogenase Family (ALDH1A3) Primary screen (AID 2061315).

Inconclusive results are not listed. A call without a number means that no potency is given here. Activity calls are given as the source filed them. The call rests on the fitted dose curve; in most records, active means well fitted curve in the direction sought with a large enough effect; inconclusive means small, poorly fitted or top-dose-only effect, or another doubt; inactive means no such curve, though single readings can be large; an effect the other way counts as inactive or inconclusive.

Turning to `O=S1(=O)N=C(Oc2ccc(C(F)(F)F)cc2)c2ccccc21`, the Potency entry in experiment [1] and in experiment [2] was “inactive” in each case.
Consider `Cc1cc(Nc2nc(-c3ccccc3)nc3ccccc23)n[nH]1`, for which the Potency result in experiment [1] and in experiment [2] was “inactive” each time.
`S=C(NCCCc1cnc[nH]1)NCCN(Cc1ccc(Cl)c(Cl)c1)c1ccc(Br)cn1`: the Potency entry in experiment [1] and in experiment [2] was “inactive” each time.
Consider `O=C(CNC(=O)c1ccccc1)OC(C(=O)Nc1cc([N+](=O)[O-])ccc1F)c1ccccc1` (stereo unspecified), for which the Potency entry in experiment [1] and in experiment [2] was “inactive” throughout.
With `CCCCCN1CCC(C(=O)Nc2ccc([S+](=O)([O-])Nc3nccs3)cc2)CC1`, the Potency entry in experiment [1] and in experiment [2] was “inactive” throughout.
As for `O=S(=O)(Nc1ccc2ccccc2c1)c1ccc(NCc2ccc(Br)cc2O)cc1`, the Potency result in experiment [1] and in experiment [2] was “inactive” throughout.
Turning to `CN1C2CCC1CC(OC(=O)[C@H](CO)c1ccccc1)C2` (stereo partly specified), the Potency entry in experiment [1] and in experiment [2] was “inactive” in each case.
Turning to `O=C(OCC#CCSc1nnc(-c2ccc3ccccc3c2)o1)c1cc2ccccc2s1`, the Potency entry in experiment [1] and in experiment [2] was “inactive” throughout.
For the molecule `O=C1CCCC2=C1C(c1[nH]ncc1Cl)N=C(Nc1nc3ccccc3s1)N2` (stereo unspecified), the Potency entry in experiment [1] and in experiment [2] was “inactive” in each case.
As for `C=C(C(=O)OC[C@H]1O[C@@H](OC(=O)/C=C/c2ccccc2)[C@H](O)[C@@H](O)[C@@H]1O)C(O)CO` (stereo partly specified), the Potency entry in experiment [1] and in experiment [2] was “inactive” throughout.
For the molecule `Clc1ccccc1-c1ccc2ncnc(NCc3ccc4c(c3)OCO4)c2c1`, the Potency result in experiment [1] and in experiment [2] was “inactive” each time.
Consider `COC(=O)C(CC1(O)c2ccccc2N2C(=O)C(C)(C)N(O)C21)n1cnc2ccccc2c1=O` (stereo unspecified), for which the Potency result in experiment [1] and in experiment [2] was “inactive” throughout.
Regarding `O=C(Nc1ccccc1)c1cccs1`, the Potency result in experiment [1] and in experiment [2] was “inactive” throughout.
For the molecule `Cc1ccc(OCCn2c(CCNC(=O)c3ccc4ccccc4c3)nc3ccccc32)cc1`, the Potency entry in experiment [1] and in experiment [2] was “inactive” in each case.
Consider `CC1(C)C=Cc2c(ccc3c2N=C2C(C)(C)[C@@H]4C[C@]56CCCN5C(=O)[C@@]4(C[C@]23O)NC6=O)O1`, for which the Potency result in experiment [1] and in experiment [2] was “inactive” in each case.
For the molecule `Cc1nc(-c2ccccc2C(C)C)nc(NCc2ccc(-c3cccnc3)cc2)c1C`, the Potency entry in experiment [1] and in experiment [2] was “inactive” throughout.
Consider `Cc1cccc(NS(=O)(=O)c2ccc3c(c2)CCC(=O)N3)c1`, for which the Potency entry in experiment [1] and in experiment [2] was “inactive” each time.
On to `CNc1cc2c(cc1S(=O)(=O)Nc1ccc(C)c(C)c1)CCC(=O)N2`, for which the Potency entry in experiment [1] and in experiment [2] was “inactive” throughout.
Turning to `Cc1cccc(CNc2ccnc(-c3ccccc3F)n2)c1`, the Potency entry in experiment [1] and in experiment [2] was “inactive” each time.
Turning to `COc1ccc(N2C(=O)c3ccccc3S2(=O)=O)cc1`, the Potency entry in experiment [1] and in experiment [2] was “inactive” in each case.
Take `O=C1CCCC2=C1[C@@]1(CCC(c3ccccc3)C1)N=C(Nc1nc3ccccc3o1)N2` (stereo partly specified): the Potency entry in experiment [1] and in experiment [2] was “inactive” each time.
Regarding `C=C1C(=O)O[C@@H]2C[C@]3(C)[C@@H](CCC(C)O)[C@@H]3C[C@H]12` (stereo partly specified), the Potency entry in experiment [1] and in experiment [2] was “inactive” in each case.
Regarding `N#Cc1nc(NCC(F)F)c2ncn(-c3cc(F)cc(F)c3)c2n1`, the Potency entry in experiment [1] and in experiment [2] was “inactive” throughout.
`COc1cccc(C2c3c(ncn(-c4ccccc4C(C)(C)C)c3=N)Oc3ccc4ccccc4c32)c1` (stereo unspecified): the Potency entry in experiment [1] and in experiment [2] was “inactive” in each case.
Regarding `N#Cc1c(Cl)cccc1Oc1ccc([S+](=O)([O-])N2CCN([S+](=O)([O-])c3c(F)cccc3F)CC2)cc1`, the Potency entry in experiment [1] and in experiment [2] was “inactive” throughout.
In the case of `Cn1nnnc1Sc1ncnc2scc(-c3ccsc3)c12`, the Potency result in experiment [1] and in experiment [2] was “inactive” throughout.
For `CCOc1ccc(CCNC(=O)c2cc3sccc3n2Cc2ccccc2)c(F)c1OCC`, the Potency entry in experiment [1] and in experiment [2] was “inactive” each time.
With `CN(C)c1ccc(CNc2nc(-c3ccccc3C(F)(F)F)nc3ccccc23)cc1`, the Potency entry in experiment [1] and in experiment [2] was “inactive” in each case.
For the molecule `COC(=O)c1cc(F)c(S(=O)(=O)N2CCN(S(=O)(=O)c3ccc4c(c3)OCCO4)CC2)cc1F`, the Potency entry in experiment [1] and in experiment [2] was “inactive” each time.
On to `O=C(NCc1nnc(-c2cc3ccccc3[nH]2)s1)c1ccccc1`, for which the Potency entry in experiment [1] and in experiment [2] was “inactive” in each case.
On to `Cc1onc(-c2ccccc2Cl)c1C(=O)N[C@@H]1C(=O)N2[C@@H]1SC(C)(C)[C@@H]2C(=O)O`, for which the Potency entry in experiment [1] and in experiment [2] was “inactive” throughout.
For the molecule `COc1cccc(C(=O)Nc2ccc([S+](=O)([O-])Nc3nccs3)cc2)c1O`, the Potency result in experiment [1] and in experiment [2] was “inactive” throughout.
For the molecule `Cc1ccc(-c2cc(C(=O)Nc3ccn[nH]3)c3ccccc3n2)cc1C`, the Potency entry in experiment [1] and in experiment [2] was “inactive” throughout.
For the molecule `C/C=C(/C)C(=O)O[C@H]1C=C(CO)C(=O)[C@H](OC(=O)/C(C)=C/CO)[C@H]1C(C)C`, the Potency result in experiment [1] and in experiment [2] was “inactive” throughout.
With `C[C@@H]1COCCN1c1cc(C2(S(C)(=O)=O)CC2)nc(-c2cccc3[nH]ccc23)n1`, the Potency result in experiment [1] and in experiment [2] was “inactive” in each case.
In the case of `O=C(Cc1ccc(Cl)c(Cl)c1)Nc1ccc([S+](=O)([O-])Nc2nnc(-c3ccccn3)s2)cc1`, the Potency result in experiment [1] and in experiment [2] was “inactive” in each case.
`COc1ccc(C2=Nn3c(nnc3-c3ccc(OC)cc3OC)SC2)c(OC)c1`: the Potency result in experiment [1] and in experiment [2] was “inactive” each time.
As for `CN1C(=O)NC(c2ccccc2Cl)C2=C1CCCC2=O` (stereo unspecified), the Potency entry in experiment [1] and in experiment [2] was “inactive” throughout.
